Our source for the growth values is PubChem BioAssay (NCI).

SMILES strings stand for the structures. The panel holds about 83,000 compounds, 20% with a hit somewhere; the sample as a whole holds those more often.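 Compound tested at a single concentration for 48 hours in 96-well plates; a percent growth value below 10 was scored as active.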 Values without a mark were called inactive. The source made the active and inactive calls.

What all share (assay): NCI-60 one-dose screen, 48 h (100 = growth as untreated, 0 = no growth, -100 = all killed)
One assay concerns SK-MEL-2 melanoma. Conditions: 10 µM unless noted.
The subject of the next assay is EKVX NSCLC. Conditions: 10 µM unless noted.
The subject of a further assay is SN12C renal. Conditions: 10 µM unless noted.
In another assay the test system is UO-31 renal. The settings on record: 10 µM unless noted.
The test system of a further assay is TK-10 renal. Conditions: 10 µM unless noted.
The test system of another assay is CCRF-CEM leukemia. The settings on record: 10 µM unless noted.
The next assay deals with MOLT-4 leukemia. Conditions: 10 µM unless noted.
Another assay concerns SR leukemia. The settings on record: 10 µM unless noted.
The next assay deals with RPMI-8226 leukemia. The settings on record: 10 µM unless noted.
In the next assay the test system is OVCAR-8 ovarian. Conditions: 10 µM unless noted.
The test system of a further assay is OVCAR-5 ovarian. Conditions: 10 µM unless noted.
The subject of another assay is OVCAR-4 ovarian. The settings on record: 10 µM unless noted.
The next assay has as its system SK-OV-3 ovarian. The settings on record: 10 µM unless noted.
The next assay has as its system IGROV1 ovarian. Conditions: 10 µM unless noted.
The subject of the next assay is OVCAR-3 ovarian. Conditions: 10 µM unless noted.
Another assay relates to HS 578T breast. Conditions: 10 µM unless noted.
The test system of a further assay is NCI/ADR-RES ovarian. The settings on record: 10 µM unless noted.
For the next assay, the system named is ACHN renal. The settings on record: 10 µM unless noted.
The subject of another assay is CAKI-1 renal. The settings on record: 10 µM.
The test system of a further assay is A498 renal. The settings on record: 10 µM unless noted.

For the compound `NC(=NCCCOc1ccc(F)cc1)Nc1ccc(Cl)c(Cl)c1`, the growth in the assay with SK-MEL-2 melanoma was 95.9%; in the assay with EKVX NSCLC, 74.9%; in the assay with SN12C renal, 66%; with UO-31 renal it was 51.6%; with TK-10 renal, 69%; in the assay on CCRF-CEM leukemia it was 60.4%. In addition, the growth in the assay with MOLT-4 leukemia was 36.1%; with SR leukemia, 52.1%; in the assay with RPMI-8226 leukemia, 39.1%; in the assay on OVCAR-8 ovarian, 88.6%; in the assay on OVCAR-5 ovarian it was 81.5%; with OVCAR-4 ovarian, 59.9%. Besides, the growth in the assay on SK-OV-3 ovarian is 99.8%; in the assay on IGROV1 ovarian it was 45.9%; in the assay on OVCAR-3 ovarian it was 73.3%; with HS 578T breast, 65.7%; with NCI/ADR-RES ovarian, 69.9%.
As to `Cc1ccc2nc(-c3ccc(-n4on4-c4ccc(/C=C/c5ccc(-n6on6-c6ccc(-c7nc8ccc(C)cc8s7)cc6)cc5S(=O)(=O)O)c(S(=O)(=O)O)c4)cc3)sc2c1`, the growth in the assay with SK-MEL-2 melanoma is 112%; with EKVX NSCLC, 112%; with SN12C renal it was 105%; in the assay on UO-31 renal it was 90.4%; in the assay on ACHN renal it was 105%; in the assay on CAKI-1 renal, 106%. The growth with A498 renal was 112%; in the assay with CCRF-CEM leukemia it was 100%; in the assay on MOLT-4 leukemia it was 93.9%; in the assay on SR leukemia, 113%; in the assay with RPMI-8226 leukemia, 102%; in the assay with OVCAR-8 ovarian, 116%. In addition, the growth in the assay with OVCAR-5 ovarian is 105%; in the assay with OVCAR-4 ovarian, 118%; with SK-OV-3 ovarian, 113%; with IGROV1 ovarian, 101%; in the assay with OVCAR-3 ovarian it was 107%; with HS 578T breast, 116%.
With `COc1cc(C(=O)NNC(=O)c2ccccc2C(=O)O)cc(OC)c1OC`, the growth with SK-MEL-2 melanoma is 49.3%; in the assay with EKVX NSCLC, 83.4%; with SN12C renal, 40.9%; in the assay with UO-31 renal, 49%; in the assay on TK-10 renal, 72%; with CCRF-CEM leukemia, 5.04% (active). Further, the growth was -5.79% (active) with MOLT-4 leukemia; -10.9% (active) with SR leukemia; 10.8% in the assay on RPMI-8226 leukemia; 39.5% in the assay on OVCAR-8 ovarian; 84.5% with OVCAR-5 ovarian; 77.7% in the assay with OVCAR-4 ovarian. The growth was 52% in the assay on SK-OV-3 ovarian; 50.2% with IGROV1 ovarian; 29% with OVCAR-3 ovarian; 67.8% in the assay with HS 578T breast; 37.7% in the assay with NCI/ADR-RES ovarian.
For `COc1ccc(NC(=O)COCCOCCNC[C@@H]2C(=O)O[C@H]3[C@H]2CC/C(COC(=O)OC/C2=C/CC[C@@]4(C)O[C@H]4[C@H]4OC(=O)[C@@H](CN(C)C)[C@@H]4CC2)=C\CC[C@@]2(C)O[C@@H]32)c(O)c1C(N)=O`, the growth in the assay with SK-MEL-2 melanoma is 68.3%; in the assay with EKVX NSCLC, 81.5%; with SN12C renal, 40%; with UO-31 renal, 2.07% (active); in the assay with TK-10 renal, -0.421% (active); with A498 renal it was 96.2%. Besides, the growth was -9.68% (active) in the assay on CCRF-CEM leukemia; -5.18% (active) with MOLT-4 leukemia; 0.464% (active) with SR leukemia; 32.4% in the assay on OVCAR-8 ovarian; 91% in the assay with OVCAR-5 ovarian; 31.3% with OVCAR-4 ovarian. For the same compound, the growth with SK-OV-3 ovarian was 79.4%; with IGROV1 ovarian, 26.6%; with OVCAR-3 ovarian, 0.0325% (active); with HS 578T breast it was 79.2%; with NCI/ADR-RES ovarian, 101%.
Regarding `CCc1cccc(C)c1NC(=O)c1sc2nc3c(cc2c1N)CCCCC3`, the growth in the assay on SK-MEL-2 melanoma is 38.9%; with EKVX NSCLC, 45.7%; in the assay with SN12C renal it was 41.1%; with UO-31 renal it was 51%; in the assay on TK-10 renal it was 66.7%; with A498 renal it was 8.2% (active). Further, the growth is 16.6% in the assay on CCRF-CEM leukemia; 26.7% in the assay with MOLT-4 leukemia; 14.4% in the assay on SR leukemia; 28.9% in the assay on OVCAR-8 ovarian; 45% with OVCAR-5 ovarian; 63.9% in the assay on OVCAR-4 ovarian. In addition, the growth in the assay on SK-OV-3 ovarian is 36.9%; in the assay with IGROV1 ovarian it was 46.5%; with OVCAR-3 ovarian, 3.96% (active); in the assay on HS 578T breast, 36%; in the assay with NCI/ADR-RES ovarian it was 14.2%.
For `O=C(NCCNc1nccc(-c2c(-c3cccc(O)c3)nc3sccn23)n1)c1cc(N2CCOCC2)cc(C(F)(F)F)c1`, the growth with SK-MEL-2 melanoma was 64.5%; with EKVX NSCLC, 88.6%; in the assay with SN12C renal it was 89.8%; in the assay on UO-31 renal it was 87.5%; in the assay on ACHN renal it was 79.4%; with CAKI-1 renal, 82.5%. The growth with A498 renal was 92.8%; in the assay with CCRF-CEM leukemia, 52.9%; in the assay on MOLT-4 leukemia, 68.6%; with SR leukemia, 97.3%; in the assay with RPMI-8226 leukemia it was 67%; in the assay with OVCAR-8 ovarian it was 78.1%. Besides, the growth was 101% with OVCAR-5 ovarian; 133% with OVCAR-4 ovarian; 94% with SK-OV-3 ovarian; 80.4% with IGROV1 ovarian; 107% in the assay with OVCAR-3 ovarian.
`C=CC(=O)Nc1cccc(Nc2nc(Nc3ccc(OCCOC(F)F)cc3)ncc2F)c1`: the growth in the assay on SK-MEL-2 melanoma was 0.225% (active); with EKVX NSCLC it was 67.6%; in the assay with SN12C renal, 22%; with UO-31 renal, 6.93% (active); in the assay on ACHN renal, 4.89% (active); with CAKI-1 renal, 11.3%. In addition, the growth was -35.4% (active) with A498 renal; 24.8% with CCRF-CEM leukemia; 33.5% with MOLT-4 leukemia; 10.5% in the assay on SR leukemia; 42.1% in the assay on RPMI-8226 leukemia; 46% with OVCAR-8 ovarian. The growth with OVCAR-5 ovarian was 45.6%; in the assay with OVCAR-4 ovarian it was 40.6%; in the assay with SK-OV-3 ovarian, -25% (active); with IGROV1 ovarian it was 14%; with OVCAR-3 ovarian it was 48.4%; with HS 578T breast, 23.4%. For the same compound, the growth with NCI/ADR-RES ovarian was 44.6%.
As for `COc1ccc(CCNC=O)cc1OC`, the growth in the assay on SK-MEL-2 melanoma is 105%; in the assay with EKVX NSCLC, 105%; in the assay on SN12C renal, 97.4%; in the assay with UO-31 renal, 82.3%; in the assay on ACHN renal, 101%; in the assay with CAKI-1 renal, 100%. Also, the growth with A498 renal is 102%; in the assay with CCRF-CEM leukemia it was 105%; in the assay with MOLT-4 leukemia, 100%; with SR leukemia, 117%; in the assay with RPMI-8226 leukemia, 108%; in the assay with OVCAR-8 ovarian, 107%. The growth in the assay on OVCAR-5 ovarian is 99.7%; with OVCAR-4 ovarian, 100%; in the assay with SK-OV-3 ovarian it was 114%; in the assay with IGROV1 ovarian it was 94%; with OVCAR-3 ovarian, 110%; with HS 578T breast it was 105%.
`COc1cc(C(=O)C[n+]2ccccc2)ccc1OC(C)=O`: the growth in the assay with SK-MEL-2 melanoma was 102%; in the assay with EKVX NSCLC it was 100%; with SN12C renal it was 98.1%; with UO-31 renal it was 104%; with ACHN renal, 105%; with CAKI-1 renal, 99.3%. In addition, the growth was 78.9% in the assay with A498 renal; 95.9% in the assay on CCRF-CEM leukemia; 98.2% in the assay on MOLT-4 leukemia; 109% in the assay on SR leukemia; 97.9% in the assay with RPMI-8226 leukemia; 102% in the assay on OVCAR-8 ovarian. The growth is 105% in the assay with OVCAR-5 ovarian; 96.8% in the assay with OVCAR-4 ovarian; 97.5% in the assay with SK-OV-3 ovarian; 107% in the assay with IGROV1 ovarian; 106% in the assay with OVCAR-3 ovarian; 95.1% with HS 578T breast. Also, in the assay on NCI/ADR-RES ovarian, the growth is 111%.
